Screening data deposited in PubChem BioAssay by several laboratories.
Shown are actives, neighbours in structure and some others; about 4.6% of the full set was active somewhere.
HSF1 inhib – HSF1 inhibitors in luciferase reporter cells, primary screen, cell-based, NIH3T3, luminescence. NIH3T3-HGL HSE-luciferase, MG132-induced, luminescence 8 h; hits give low values. activity change, negative = inhibition, % at 7.5 µM (by protocol). 300,000 tested, 0.77% active;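 active = more than half of replicate wells show activity change below -50%, luminescence cut by over half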;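 also: luciferase reports HSF-1 transcriptional activity via heat shock element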
AHR activator – AHR activators, primary screen, cell-based, luminescence, luciferase reporter, human; Aryl hydrocarbon receptor (Homo sapiens), P35869; AHR-responsive luciferase reporter cells; activation, % at 5 µM; 320,000 tested, 2.5% active; AID 2796, 2010; in the data active = activation above about 47%
Target sequence (P35869 whole entry, looked up): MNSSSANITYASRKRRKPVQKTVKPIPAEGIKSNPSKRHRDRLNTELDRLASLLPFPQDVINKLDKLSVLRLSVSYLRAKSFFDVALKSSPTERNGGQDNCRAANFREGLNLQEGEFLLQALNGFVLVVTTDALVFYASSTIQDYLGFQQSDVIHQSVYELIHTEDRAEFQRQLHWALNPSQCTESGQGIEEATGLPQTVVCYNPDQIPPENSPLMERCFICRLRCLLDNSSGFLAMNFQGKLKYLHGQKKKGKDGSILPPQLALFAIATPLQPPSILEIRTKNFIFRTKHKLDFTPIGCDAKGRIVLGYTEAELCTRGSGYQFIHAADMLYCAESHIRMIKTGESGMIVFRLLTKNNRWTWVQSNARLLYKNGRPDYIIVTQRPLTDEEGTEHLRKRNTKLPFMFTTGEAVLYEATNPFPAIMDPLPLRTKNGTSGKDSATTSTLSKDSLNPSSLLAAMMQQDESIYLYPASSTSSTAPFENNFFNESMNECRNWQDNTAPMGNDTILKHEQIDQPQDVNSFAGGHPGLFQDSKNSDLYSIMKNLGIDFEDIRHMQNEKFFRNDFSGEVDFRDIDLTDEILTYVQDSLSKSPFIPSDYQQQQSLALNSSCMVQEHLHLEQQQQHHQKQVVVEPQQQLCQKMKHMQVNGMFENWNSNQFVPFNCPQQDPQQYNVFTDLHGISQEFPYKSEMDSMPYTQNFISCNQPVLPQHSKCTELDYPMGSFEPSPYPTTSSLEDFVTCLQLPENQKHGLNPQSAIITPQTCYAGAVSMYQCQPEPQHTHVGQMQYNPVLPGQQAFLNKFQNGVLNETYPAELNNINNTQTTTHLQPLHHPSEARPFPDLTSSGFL
GAA850 FXN act – FXN promoter activators, primary screen, cell-based, luciferase luminescence, HEK293 lucGAA850 | 360,000 tested, 0.56% active | activation, % at 6 µM | HEK293 lucGAA850 FXN promoter luciferase reporter, 24 h; percent of 10 µM SAHA response;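 active = activation above the average of all compounds screened plus 3 SD, cutoff fixed separately per campaign, cut at about 7.5% in these data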
HSF-1 act – HSF-1 activators, primary screen, NIH3T3-HGL cells, MG132 stress, luminescence, single point; AID 504408, 2011; 300,000 tested, 1.7% active; NIH3T3-HGL HSF-1 luciferase reporter, 8 h; 100% = twice DMSO control signal; activation, % at 9 µM;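 active = mean replicate activation of at least 50% with a set share of replicates each reaching 50%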
A number is an active result.

Results for O=C(Nc1ccc2c(c1)OCCO2)c1cc2sccc2n1Cc1ccccc1 ?
HSF1 inhib: inactive; AHR activator: inactive; GAA850 FXN act: inactive; HSF-1 act: inactive

What do the screens show for `O=C1c2ccccc2C(=O)N1CCCCN(C(=O)c1cccc([N+](=O)[O-])c1)c1ccc(Cl)cc1`?
HSF1 inhib: inactive; AHR activator: 72.2; GAA850 FXN act: inactive; HSF-1 act: inconclusive

What do the screens show for `COc1ccc(C(=O)C2CCCN(Cc3ccc(NC(C)=O)cc3)C2)cc1OC` (centres undefined)?
HSF1 inhib: -72; AHR activator: inactive; GAA850 FXN act: inactive; HSF-1 act: inactive

What do the screens show for `O=C1CCC/C1=C/Nc1ccc2c(c1)OCO2`?
HSF1 inhib: inactive; AHR activator: 73; GAA850 FXN act: inactive; HSF-1 act: inactive

Results for O=C1c2cccc3cccc(c23)C(=O)N1CCc1ccccc1 ?
HSF1 inhib: inactive; AHR activator: 53; GAA850 FXN act: inactive; HSF-1 act: 59

Results for Cc1nc2ccccc2c(=O)n1/N=C/c1ccc([N+](=O)[O-])o1 ?
HSF1 inhib: inactive; AHR activator: inactive; HSF-1 act: inactive

How did COc1ccc2c(c1)[nH]c(=O)c1sc3ccccc3c12 do in these assays?
HSF1 inhib: inactive; AHR activator: inactive; GAA850 FXN act: inactive; HSF-1 act: inactive

What do the screens show for `CC(/C=N/NC(=O)c1nnn(-c2nonc2N)c1C(C)C)=C\c1ccco1`?
HSF1 inhib: inactive; AHR activator: inactive; GAA850 FXN act: inactive; HSF-1 act: inactive

How did O=C(Nc1ccccc1C(=O)Nc1ccc(F)cc1)c1ccco1 do in these assays?
HSF1 inhib: inactive; AHR activator: 172; GAA850 FXN act: inactive; HSF-1 act: inactive

What do the screens show for `COC(=O)c1cc(S(=O)(=O)Nc2cccc(OC)c2)cn1C`?
HSF1 inhib: inactive; AHR activator: inactive; GAA850 FXN act: inactive; HSF-1 act: inactive

Results for Nc1nc2c(s1)CCc1c-2cnn1-c1ccccc1 ?
HSF1 inhib: inactive; AHR activator: inactive; GAA850 FXN act: inactive; HSF-1 act: 72

What do the screens show for `CCOC(=O)COn1c(=O)c(-c2ccc(F)cc2)[n+]([O-])c2ccccc21`?
HSF1 inhib: inactive; GAA850 FXN act: inactive; HSF-1 act: inactive

How did O=C(Nc1ccc2c(c1)OCO2)c1cnn2cccnc12 do in these assays?
HSF1 inhib: inactive; AHR activator: 108; GAA850 FXN act: inactive; HSF-1 act: inactive

Results for COc1ccc(CNC(=O)C2CCN(C(=O)c3sccc3-n3cccc3)CC2)cc1 ?
HSF1 inhib: inactive; AHR activator: inactive; GAA850 FXN act: inactive; HSF-1 act: inactive

How did COc1cccc(NC(=O)C(=O)NCC2CCCN2S(=O)(=O)c2ccccc2)c1 (centres undefined) do in these assays?
HSF1 inhib: inactive; AHR activator: inactive; GAA850 FXN act: inactive; HSF-1 act: 56

Results for C(=C\c1ccccc1)/C=N/Nc1nc2ccccc2[nH]1 ?
HSF1 inhib: inactive; AHR activator: 65; GAA850 FXN act: inactive; HSF-1 act: inactive

What do the screens show for `CCOC(=O)/C=C/C(=O)Nc1ccc(S(=O)(=O)Nc2nccs2)cc1`?
HSF1 inhib: inactive; AHR activator: inactive; GAA850 FXN act: inactive; HSF-1 act: inactive

How did N#CCc1nn(-c2ccc(Cl)cc2)c(N)c1C#N do in these assays?
HSF1 inhib: inactive; AHR activator: 63.5; GAA850 FXN act: inactive; HSF-1 act: inactive

What do the screens show for `CC(C)(C)NC(=O)CN(Cc1cccs1)C(=O)CNS(=O)(=O)c1ccc(F)cc1`?
HSF1 inhib: inactive; AHR activator: inactive; GAA850 FXN act: inactive; HSF-1 act: inactive

What do the screens show for `CCOC(=O)c1c(-c2ccc(C)o2)csc1NC(=S)NC(=O)N(C)C`?
HSF1 inhib: inactive; AHR activator: 57; GAA850 FXN act: inactive; HSF-1 act: 56

How did N#CCc1nn(-c2ccccc2)c2ncnc(N)c12 do in these assays?
HSF1 inhib: -60; AHR activator: inactive; GAA850 FXN act: inactive; HSF-1 act: inactive

What do the screens show for `C=CCn1c(C)cc(C(=O)CSc2nnc(NC(C)C)s2)c1C`?
HSF1 inhib: -59; AHR activator: inactive; GAA850 FXN act: inactive; HSF-1 act: inactive

How did CCSc1ccccc1-c1nc(-c2ccncc2)no1 do in these assays?
HSF1 inhib: inactive; AHR activator: 65; GAA850 FXN act: inactive; HSF-1 act: inactive

Results for COc1cc(/C=C(\C#N)c2nc3c(s2)CCCC3)ccc1O ?
HSF1 inhib: inactive; AHR activator: inactive; HSF-1 act: inactive

What do the screens show for `S=C(NCc1cccnc1)Nc1ccc(Cl)cc1`?
HSF1 inhib: inactive; AHR activator: inactive; GAA850 FXN act: inactive; HSF-1 act: inactive

How did O=C(N/N=C/c1ccccn1)c1cc(-c2ccc(Br)cc2)nc2ccccc12 do in these assays?
HSF1 inhib: inactive; AHR activator: inactive; GAA850 FXN act: inactive; HSF-1 act: 169

How did Cc1nc2[nH]c(=S)[nH]c(=O)c2nc1C do in these assays?
GAA850 FXN act: inactive

Results for CCOc1cccc(/C=N/NC(=O)c2cccnc2)c1O ?
HSF1 inhib: inactive; AHR activator: inactive; GAA850 FXN act: inactive; HSF-1 act: inactive

What do the screens show for `O=C(/C=C\c1ccco1)Nc1nc(-c2ccccc2)cs1`?
HSF1 inhib: inactive; AHR activator: inactive; GAA850 FXN act: inactive; HSF-1 act: inactive

Results for O=C1S/C(=C\c2ccc(N3CCOCC3)o2)C(=O)N1c1ccccc1 ?
HSF1 inhib: inactive; AHR activator: inactive; GAA850 FXN act: inactive; HSF-1 act: inactive

How did COc1cc(/C=C2/C(=O)N(c3cccc(Br)c3)N=C2C)cc(OC)c1O do in these assays?
HSF1 inhib: inactive; AHR activator: inactive; GAA850 FXN act: inactive; HSF-1 act: inactive

Results for Cc1ccc(S(=O)(=O)N2CCOCC2)cc1NC(=O)CN1C(=O)NC2(CCCC2)C1=O ?
AHR activator: inactive; GAA850 FXN act: inactive

How did COc1c2ccoc2c(OC[C@@H](O)C(C)(C)O)c2oc(=O)ccc12 do in these assays?
HSF1 inhib: inactive; AHR activator: 50; GAA850 FXN act: inactive; HSF-1 act: inactive

How did CCOC(=O)c1cnc2ccc(C(=O)OC)cc2c1NCCCN1CCOCC1 do in these assays?
HSF1 inhib: -83; GAA850 FXN act: inactive; HSF-1 act: inactive

How did Cc1[nH][nH]c(=O)c1C=NCc1cccs1 do in these assays?
HSF1 inhib: inactive; AHR activator: inactive; GAA850 FXN act: inactive; HSF-1 act: 69

What do the screens show for `Nc1nc(-c2ccccc2)c(N=Nc2ccccc2Cl)s1`?
HSF1 inhib: inactive; AHR activator: inactive; GAA850 FXN act: inactive; HSF-1 act: inactive

What do the screens show for `CCN1C(=O)[C@H]2[C@@H](c3ccc(C)cc3)N3C(=O)N(c4cccc(Cl)c4)C(=O)[C@@]3(Cc3ccccc3)[C@H]2C1=O`?
HSF1 inhib: inactive; AHR activator: inactive; GAA850 FXN act: inactive; HSF-1 act: inactive

How did CCn1nc(C(=O)Nc2nc3ccccc3[nH]2)c2ccccc2c1=O do in these assays?
HSF1 inhib: inactive; AHR activator: inactive; GAA850 FXN act: inactive; HSF-1 act: inactive

Results for COc1c(Cl)cc(Cl)cc1/C=C/C(=O)c1ccc(NC(=O)c2cccs2)cc1 ?
HSF1 inhib: inactive; AHR activator: inactive; GAA850 FXN act: inactive; HSF-1 act: 115
